# The supplement of paper PMC11628255, “Interference of metal ions on the bioluminescent signal of firefly, Renilla, and NanoLuc luciferases in high-throughput screening assays” (Frontiers in Chemistry, 2024)
# ± gives the standard deviation of the averaged measurements.
# Test system: firefly luciferase (FLuc)
# Test: residual bioluminescent signal relative to negative (DMSO) control; higher = less interference (more residual luciferase signal)
# Protocol: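 Purified luciferase (FLuc 10 nM + 10 uM D-luciferin; NLuc 10 pM + 10 uM furimazine; RLuc 50 pM + 2 uM coelenterazine) in 384-well plates; metal salt pre-incubated with enzyme 10 min at RT, substrate added and luminescence read after 10 min. Signal normalised to plate DMSO negative control (% N_VALUE = x/mean neg *100); triplicate wells at 0.01, 1 and 5 mM salt.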
# [1] = metal salt concentration 0.01 mM, HEPES conditions (100 mM HEPES, 5 mM MgSO4, 10 uM ATP, pH 7.5)
# [2] = metal salt concentration 0.01 mM, screening conditions (0.5 mM Tris, 50 mM glycine, 0.5 mM EDTA, 5 mM MgSO4, 10 uM ATP, pH 7.6)
# [3] = metal salt concentration 1 mM, HEPES conditions (100 mM HEPES, 5 mM MgSO4, 10 uM ATP, pH 7.5)
# [4] = metal salt concentration 1 mM, screening conditions (0.5 mM Tris, 50 mM glycine, 0.5 mM EDTA, 5 mM MgSO4, 10 uM ATP, pH 7.6)
# [5] = metal salt concentration 5 mM, HEPES conditions (100 mM HEPES, 5 mM MgSO4, 10 uM ATP, pH 7.5)
# [6] = metal salt concentration 5 mM, screening conditions (0.5 mM Tris, 50 mM glycine, 0.5 mM EDTA, 5 mM MgSO4, 10 uM ATP, pH 7.6)
SMILES,residual bioluminescent signal [1],residual bioluminescent signal [2],residual bioluminescent signal [3],residual bioluminescent signal [4],residual bioluminescent signal [5],residual bioluminescent signal [6]
O=[N+]([O-])[O-].[Na+] [sodium nitrate],90 ± 7.6%,79.1 ± 6.3%,72.4 ± 18%,71.7 ± 2.9%,60 ± 13%,50 ± 4.3%
O=[N+]([O-])[O-].O=[N+]([O-])[O-].O=[N+]([O-])[O-].[Ga+3] [gallium(III) nitrate],86.3 ± 16%,3.77 ± 5%,72.6 ± 17%,0.264 ± 0.091%,0.679 ± 0.47%,0.474 ± 0.48%
O=[N+]([O-])[O-].O=[N+]([O-])[O-].O=[N+]([O-])[O-].[Al+3] [aluminium nitrate],78.9 ± 7.9%,75.8 ± 6%,0.679 ± 0.47%,0.343 ± 0.17%,0.543 ± 0.23%,90.5 ± 5.5%
O=[N+]([O-])[O-].[Ag+] [silver nitrate],1.36 ± 0.62%,1.13 ± 0.6%,1.36 ± 1.6%,0.316 ± 0.079%,1.49 ± 0.62%,0.369 ± 0.17%
O=[N+]([O-])[O-].O=[N+]([O-])[O-].[Ni+2] [nickel(II) nitrate],64.7 ± 8.8%,71.2 ± 7.5%,2.31 ± 1.6%,0.501 ± 0.33%,0.814 ± 0.41%,0.58 ± 0.091%
O=[N+]([O-])[O-].[Li+] [lithium nitrate],92.2 ± 20%,93 ± 5.3%,92.2 ± 40%,85.8 ± 4.8%,90.5 ± 3.9%,74.5 ± 2.7%
O=[N+]([O-])[O-].O=[N+]([O-])[O-].[Cu+2] [copper(II) nitrate],2.58 ± 1%,108 ± 11%,0.407%,0.712 ± 0.4%,0.95 ± 0.62%,0.553 ± 0.32%
